Shown are actives, neighbours in structure and some others; about 1.8% of the full set was active somewhere.
p53ts 39C tox – p53ts cell cytotoxicity, nonpermissive temperature. H1299-p53A138V viability at 39C, ATP luminescence, 24 h. 1.5% of 130,000 active. Potency, µM (doses to about 46.1 µM), actives largely listed as cytotoxic; further: nearly all actives have a fitted effect of over 55% in size
p53ts 32C kill – cytotoxicity in p53ts cells at permissive temperature. Potency, µM (doses to about 46.1 µM), usual class: cytotoxic. H1299-p53A138V at 32C, ATP luminescence viability, 24 h. 0.93% of 130,000 active. AID 924; further: nearly all actives have a fitted effect of over 55% in size
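ATP-content luminescence (ATPlite) read-out after 24 h compound exposure at 32C in H1299-p53A138V cells (600/well). Tested up to 46 uM. Normalized to DMSO (0%) and 100 uM tamoxifen (100% killing); Hill-fit AC50.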
IkB signaling – inhibitors of IkB signaling in ABC-DLBCL cells. Potency, µM (titrated, usually from 57.1 µM). 0.04% of 110,000 active. ABC-DLBCL IkBa-CBG/CBR dual luciferase ratio, 4 h; response scale: scaled: untreated 0%, proteasome inhibitor 100%. AID 445; active means well fitted curve in the direction sought with a large enough effect in the signal ratio, not every such curve was filed as active; inconclusive means small, poorly fitted or top-dose-only effect, or a change in a side signal; the % refers to the signal ratio;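 further: the direction sought is a rising ratio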
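Luminescence ratio of IκBα-fused green versus native red beetle luciferase in OCI-Ly3 cells, 4 h post-doxycycline with compound; red signal alone, scaled from basal (0%) to zero light (-100%), flagged nonspecific or cytotoxic effects.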
Peg3 imprint – inducers of genomic imprint erasure in mouse ES cells; 0.02% of 110,000 active; Potency, µM (series often up to 60.7 µM), usual class: activators; mouse ES Peg3-LacZ reporter, beta-gal luminescence, 40 h; AID 1948
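Readout: BetaGlo luminescence (5 min, room temp) for LacZ from the normally silent maternal Peg3 allele in female Peg3LacZ-Neo ES cells. Cells 300/well, 40 h, 37C, 5% CO2. Data normalized per plate to negative controls.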
Each line names hits and unclear results; the compound was inactive in the other large screens; ! = repeats disagree. Unless noted, the call rests on the fitted dose curve; in most records, active means well fitted curve in the direction sought with a large enough effect; inconclusive means small, poorly fitted or top-dose-only effect, or another doubt; inactive means no such curve, though single readings can be large; an effect the other way counts as inactive or inconclusive.

Cc1oc(-c2ccccc2Cl)nc1CN1C(=O)CN=C(c2ccccc2)c2cc(Cl)ccc21	IkB signaling inconclusive
C=CCn1c(O)c(C(C)=NCc2cccnc2)c(=O)[nH]c1=O	none
[Cl-].[Cl-].[Hg+2]	p53ts 39C tox 25µM, IkB signaling inconclusive (no result: p53ts 32C kill)
O=C(c1ccccc1)[C@H]1[C@H](c2ccccc2[N+](=O)[O-])N1C1CCCCC1 (some centres not stated)	IkB signaling 5µM
CCN(CC)C(=O)N[C@@H]1C=C2c3cccc4[nH]cc(c34)C[C@@H]2N(C)C1	none (no result: p53ts 39C tox, p53ts 32C kill, Peg3 imprint)
N[C@H](Cn1oc(=O)[nH]c1=O)C(=O)O	none (no result: p53ts 39C tox, p53ts 32C kill, Peg3 imprint)
Cc1ccc(C(=O)Nc2c(C(=O)Nc3ccc(C)c(C)c3)sc3nc(C)cc(C)c23)cc1	p53ts 39C tox 6.3µM
CN(C)c1ccc(N)cc1	p53ts 39C tox 32µM, IkB signaling inconclusive
C[C@H]1CC[C@]2(NC1)O[C@@H]1C[C@@H]3[C@@H]4CC=C5C[C@H](O)CC[C@@]5(C)[C@H]4CC[C@@]3(C)[C@H]1[C@@H]2C	none (no result: p53ts 39C tox, p53ts 32C kill, Peg3 imprint)
C[C@@H]1CC[C@@]2(OC1)O[C@H]1[C@@H](O)[C@H]3[C@@H]4CC[C@H]5C[C@@H](O[C@@H]6O[C@H](CO)[C@H](O[C@@H]7O[C@H](CO)[C@@H](O)[C@H](O[C@@H]8OC[C@@H](O)[C@H](O)[C@H]8O)[C@H]7O[C@@H]7O[C@H](CO)[C@@H](O)[C@H](O[C@@H]8O[C@H](CO)[C@@H](O)[C@H](O)[C@H]8O)[C@H]7O)[C@H](O)[C@H]6O)[C@H](O)C[C@]5(C)[C@H]4CC[C@]3(C)[C@H]1[C@@H]2C	p53ts 39C tox 13µM, IkB signaling inconclusive
Oc1ccc2c3c1O[C@H]1c4c(c5ccccc5n4Cc4ccccc4)C[C@]4(O)[C@H](C2)N(CC2CC2)CC[C@@]314	p53ts 39C tox 32µM, p53ts 32C kill inconclusive, IkB signaling inconclusive
CCc1ccccc1Nc1nn2c(=O)c3ccc(C(=O)Nc4cc(C)cc(C)c4)cc3nc2s1	p53ts 39C tox 4µM, p53ts 32C kill 3.2µM, IkB signaling inconclusive
CC(C)(C)[C@@]1(O)C[C@@H]2OC(=O)C[C@@]23C(=O)O[C@H]2OC(=O)[C@@H](O)[C@]231	none (no result: p53ts 39C tox, p53ts 32C kill, Peg3 imprint)
CCCCCCCCCOc1ccc2[nH]cc(CCN)c2c1	p53ts 39C tox 32µM, p53ts 32C kill inconclusive, IkB signaling inconclusive
CC(=O)c1c(C)nc2ccccc2c1N	p53ts 39C tox 10µM, p53ts 32C kill 13µM
CO[C@@H](C)[C@](O)(C(=O)OC1=CCN2CC[C@H](O)[C@H]12)C(C)C	none (no result: p53ts 39C tox, p53ts 32C kill, Peg3 imprint)
CC(=O)c1cccc(NC(=O)c2cccn(Cc3cccc(C)c3)c2=O)c1	IkB signaling inconclusive
O=C(O)/C=C\c1ccc[c]([Sb](=[O])([OH])[OH])c1	none (no result: Peg3 imprint)
COc1cc2c(cc1O)CCN[C@H]2C	none (no result: p53ts 39C tox, p53ts 32C kill, Peg3 imprint)
Cc1nc2ccccc2c(=O)n1-n1cnnc1	none
Cc1oc(-c2cccc(Cl)c2)nc1CN1CCC(C(=O)NCCCN2CCN(c3cccc(Cl)c3)CC2)CC1	p53ts 39C tox 10µM, IkB signaling inconclusive
COC(=O)/C(C)=C\CC12OC(C)(C)C3CC(C=C4C(=O)c5c(OC)c6c(c(CC=C(C)C)c5OC431)OC(C)(CCC=C(C)C)C=C6)C2=O (configuration not stated)	p53ts 39C tox 6.3µM, p53ts 32C kill 4µM (no result: IkB signaling)
O=C(Cn1c(=O)n(Cc2ccccc2)c(=O)c2sc3ccccc3c21)NCc1ccccc1Cl	p53ts 39C tox 32µM, p53ts 32C kill 13µM
CC(=O)Oc1ccc(/C=C/c2cc(OC(C)=O)cc(OC(C)=O)c2)cc1	p53ts 39C tox 6.3µM, p53ts 32C kill 7.9µM (no result: IkB signaling)
CN(C)c1ccc(N=O)cc1	p53ts 39C tox inconclusive, IkB signaling inconclusive, Peg3 imprint inconclusive
CSC([N-]/N=C/c1cccc(C)n1)=[S]=[Cu].CS[C@H]([S-])[N-]/N=C/c1cccc(C)n1	p53ts 39C tox inconclusive, p53ts 32C kill 2µM, IkB signaling inconclusive (no result: Peg3 imprint)
C[C@@H](CO)NC(=O)[C@H]1C=C2c3cccc4[nH]cc(c34)C[C@H]2N(C)C1	none (no result: p53ts 39C tox, p53ts 32C kill, Peg3 imprint)
CCn1nc(-c2ccccc2)nc2c(=O)n(C)c(=O)nc1-2	p53ts 39C tox 4µM, p53ts 32C kill 0.63µM, IkB signaling inconclusive
Oc1ccc2c3c1O[C@@H]1[C@@H](O)CC[C@]4(O)[C@H](C2)N(CC2CCC2)CC[C@@]314	none (no result: Peg3 imprint)
C[C@@H]1O[C@@H](O[C@H]2C[C@@H](O)[C@]3(CO)[C@@H]4[C@@H](O)C[C@]5(C)[C@H](C6=CC(=O)OC6)CC[C@@]5(O)[C@H]4CC[C@@]3(O)C2)[C@H](O)[C@H](O)[C@@H]1O	none (no result: p53ts 39C tox, p53ts 32C kill, Peg3 imprint)
CN(C)[C@@H]1C(=O)C(C(N)=O)=C(O)[C@]2(O)C(=O)C3=C(O)c4c(O)cccc4[C@@](C)(O)[C@@H]3C[C@@H]12	none (no result: p53ts 39C tox, p53ts 32C kill, Peg3 imprint)
COc1ccc2nc(NC(=O)c3nc(S(=O)(=O)Cc4cccc(C)c4)ncc3Cl)sc2c1	p53ts 39C tox 10µM, p53ts 32C kill 20µM, IkB signaling inconclusive
CCN1C[C@@]2(COC(=O)c3ccccc3N3C(=O)C[C@H](C)C3=O)CC[C@H](OC)[C@@]34[C@@H]5CC6[C@@H](OC)C[C@@](O)([C@H]5[C@H]6OC)C(O)([C@@H]13)[C@@H](OC)[C@H]24	none (no result: p53ts 39C tox, p53ts 32C kill, Peg3 imprint)
O=C(O)[C@@H](O)[C@@H](O)[C@@H]1[O][Sb][O][C@@H]1CO	none (no result: Peg3 imprint)
Cn1ncnc2c(=O)n(C)c(=O)nc1-2	p53ts 39C tox 5µM, p53ts 32C kill 0.79µM, IkB signaling inconclusive
CN(C)C(=S)SSC(=S)N(C)C	IkB signaling 6.3µM
CCCCCCn1c(O)c(C=NC2CCCCC2N)c(=O)[nH]c1=O (configuration not stated)	p53ts 39C tox 5µM, p53ts 32C kill 4µM
O[N+]1=CC=CCC1=S.On1ccccc1=S.[Zn]	p53ts 39C tox 4µM, p53ts 32C kill 0.79µM (no result: IkB signaling)
COc1ccc2[nH]cc(CCN)c2c1	none
Cc1nc(-c2ccc(-c3ccc(C(=O)N4CCc5cc6c(cc54)C4(CCN(C)CC4)CO6)cc3)c(C)c2)no1	p53ts 39C tox 10µM, p53ts 32C kill 16µM, IkB signaling inconclusive
CO[C@@H]1CC=C2CCN3CCC4=C(CC(=O)OC4)[C@]23C1	none (no result: Peg3 imprint)
O=c1[nH]c2ccccc2n1C1CCN(CCCC(c2ccc(F)cc2)c2ccc(F)cc2)CC1	p53ts 39C tox 16µM, p53ts 32C kill 25µM!
COc1ccc(/C=C/C(=O)Nc2ccc(C)cc2)cc1	p53ts 32C kill inconclusive
CC(C)n1cc2c3c(cccc31)[C@@H]1C[C@H](C(=O)O[C@@H](C)[C@H](C)O)CN(C)[C@H]1C2	none (no result: Peg3 imprint)
CN(C(=O)Cc1ccc(Cl)c(Cl)c1)[C@H](CN1CCCC1)c1cccc(N=C=S)c1	p53ts 39C tox 32µM, p53ts 32C kill 32µM, IkB signaling inconclusive

High-throughput results as filed in PubChem BioAssay.
